# In PubChem BioAssay:
# Active and inactive are the calls of the source.
# Tests used:
# [1] = small molecules captured by biotinylated probe aFSTL3 – biochemical, small-molecule microarray, fluorescence 635/667, stem cell growth factor project, primary screen (AID 1064); conditions: higher = more signal;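 further: measures binding of the biotinylated anti-FSTL3 antibody to printed compounds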
# [2] = binders from COS7 lysate, DM2A8 probe, primary screen, torsin A project, cell lysate, small-molecule microarray, fluorescence 635/667 (AID 1065); conditions: higher = more signal, COS7 lysate expressing mutant human TOR1A
# [3] = small molecules captured by biotinylated probe aFGF2 – biochemical, small-molecule microarray, fluorescence 635/667, stem cell growth factor project, primary screen (AID 1067); conditions: higher = more signal;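 further: measures binding of biotinylated aFGF2 protein to printed compounds on slides; z-score merges feature fluorescence and signal-to-noise across triplicate slides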
# [4] = small molecules captured by biotinylated probe aFGF10 – biochemical, small-molecule microarray, fluorescence 635/667, stem cell growth factor project, primary screen (AID 1071); conditions: higher = more signal;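 further: score merges 667 nm spot intensity and signal to noise from triplicate slides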
# [5] = target: Neurogenic locus notch homolog protein 2 (Homo sapiens) (UniProt Q04721); assay: small molecules binding Notch2 protein – biochemical, small-molecule microarray, 635 nm fluorescence, stem cell growth factors, primary screen (AID 1073); conditions: higher = more signal
# [6] = target: Pro-neuregulin-1, membrane-bound isoform (Homo sapiens) (UniProt Q02297); assay: small molecules binding neuregulin-1 protein – biochemical, small-molecule microarray, fluorescence 635/667, psychiatric disease protein project, primary screen (AID 1075); conditions: NRG1 binding, 635 nm fluorescence, higher = more signal;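 further: score combines 667 nm spot fluorescence with signal to noise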
# [7] = test system: Neuregulin-1 EGF-like domain; assay: small molecules binding NRG1 EGF domain – biochemical, small-molecule microarray, 635 nm fluorescence, primary screen (AID 1081); conditions: higher = more signal;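 further: binding of the protein to compounds printed on small-molecule microarray slides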
# [8] = FRG1 expression reporter modulators in myotubes – cell-based, C2C12 myotubes, firefly/Renilla luciferase, luminescence, FRG1 inhibition for FSHD, primary screen (AID 1084); conditions: FRG1 promoter luciferase, higher = more signal, called active from +8 up or from −8 down
# [9] = small molecules captured by biotinylated probe aFST – biochemical, small-molecule microarray, fluorescence 635/667, stem cell growth factor project, primary screen (AID 1086); conditions: higher = more signal;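 further: score merges 667 nm fluorescence with signal-to-noise of each printed compound spot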
# [10] = binders of probe aHhip on microarray, primary screen, stem cell growth factor project, biochemical, small-molecule microarray, fluorescence 635/667 (AID 1087); conditions: higher = more signal;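 further: score merges spot fluorescence at 667nm with spot signal to noise ratio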
# Sequence of Neurogenic locus notch homolog protein 2 (Homo sapiens) (Q04721 whole entry, looked up, canonical isoform): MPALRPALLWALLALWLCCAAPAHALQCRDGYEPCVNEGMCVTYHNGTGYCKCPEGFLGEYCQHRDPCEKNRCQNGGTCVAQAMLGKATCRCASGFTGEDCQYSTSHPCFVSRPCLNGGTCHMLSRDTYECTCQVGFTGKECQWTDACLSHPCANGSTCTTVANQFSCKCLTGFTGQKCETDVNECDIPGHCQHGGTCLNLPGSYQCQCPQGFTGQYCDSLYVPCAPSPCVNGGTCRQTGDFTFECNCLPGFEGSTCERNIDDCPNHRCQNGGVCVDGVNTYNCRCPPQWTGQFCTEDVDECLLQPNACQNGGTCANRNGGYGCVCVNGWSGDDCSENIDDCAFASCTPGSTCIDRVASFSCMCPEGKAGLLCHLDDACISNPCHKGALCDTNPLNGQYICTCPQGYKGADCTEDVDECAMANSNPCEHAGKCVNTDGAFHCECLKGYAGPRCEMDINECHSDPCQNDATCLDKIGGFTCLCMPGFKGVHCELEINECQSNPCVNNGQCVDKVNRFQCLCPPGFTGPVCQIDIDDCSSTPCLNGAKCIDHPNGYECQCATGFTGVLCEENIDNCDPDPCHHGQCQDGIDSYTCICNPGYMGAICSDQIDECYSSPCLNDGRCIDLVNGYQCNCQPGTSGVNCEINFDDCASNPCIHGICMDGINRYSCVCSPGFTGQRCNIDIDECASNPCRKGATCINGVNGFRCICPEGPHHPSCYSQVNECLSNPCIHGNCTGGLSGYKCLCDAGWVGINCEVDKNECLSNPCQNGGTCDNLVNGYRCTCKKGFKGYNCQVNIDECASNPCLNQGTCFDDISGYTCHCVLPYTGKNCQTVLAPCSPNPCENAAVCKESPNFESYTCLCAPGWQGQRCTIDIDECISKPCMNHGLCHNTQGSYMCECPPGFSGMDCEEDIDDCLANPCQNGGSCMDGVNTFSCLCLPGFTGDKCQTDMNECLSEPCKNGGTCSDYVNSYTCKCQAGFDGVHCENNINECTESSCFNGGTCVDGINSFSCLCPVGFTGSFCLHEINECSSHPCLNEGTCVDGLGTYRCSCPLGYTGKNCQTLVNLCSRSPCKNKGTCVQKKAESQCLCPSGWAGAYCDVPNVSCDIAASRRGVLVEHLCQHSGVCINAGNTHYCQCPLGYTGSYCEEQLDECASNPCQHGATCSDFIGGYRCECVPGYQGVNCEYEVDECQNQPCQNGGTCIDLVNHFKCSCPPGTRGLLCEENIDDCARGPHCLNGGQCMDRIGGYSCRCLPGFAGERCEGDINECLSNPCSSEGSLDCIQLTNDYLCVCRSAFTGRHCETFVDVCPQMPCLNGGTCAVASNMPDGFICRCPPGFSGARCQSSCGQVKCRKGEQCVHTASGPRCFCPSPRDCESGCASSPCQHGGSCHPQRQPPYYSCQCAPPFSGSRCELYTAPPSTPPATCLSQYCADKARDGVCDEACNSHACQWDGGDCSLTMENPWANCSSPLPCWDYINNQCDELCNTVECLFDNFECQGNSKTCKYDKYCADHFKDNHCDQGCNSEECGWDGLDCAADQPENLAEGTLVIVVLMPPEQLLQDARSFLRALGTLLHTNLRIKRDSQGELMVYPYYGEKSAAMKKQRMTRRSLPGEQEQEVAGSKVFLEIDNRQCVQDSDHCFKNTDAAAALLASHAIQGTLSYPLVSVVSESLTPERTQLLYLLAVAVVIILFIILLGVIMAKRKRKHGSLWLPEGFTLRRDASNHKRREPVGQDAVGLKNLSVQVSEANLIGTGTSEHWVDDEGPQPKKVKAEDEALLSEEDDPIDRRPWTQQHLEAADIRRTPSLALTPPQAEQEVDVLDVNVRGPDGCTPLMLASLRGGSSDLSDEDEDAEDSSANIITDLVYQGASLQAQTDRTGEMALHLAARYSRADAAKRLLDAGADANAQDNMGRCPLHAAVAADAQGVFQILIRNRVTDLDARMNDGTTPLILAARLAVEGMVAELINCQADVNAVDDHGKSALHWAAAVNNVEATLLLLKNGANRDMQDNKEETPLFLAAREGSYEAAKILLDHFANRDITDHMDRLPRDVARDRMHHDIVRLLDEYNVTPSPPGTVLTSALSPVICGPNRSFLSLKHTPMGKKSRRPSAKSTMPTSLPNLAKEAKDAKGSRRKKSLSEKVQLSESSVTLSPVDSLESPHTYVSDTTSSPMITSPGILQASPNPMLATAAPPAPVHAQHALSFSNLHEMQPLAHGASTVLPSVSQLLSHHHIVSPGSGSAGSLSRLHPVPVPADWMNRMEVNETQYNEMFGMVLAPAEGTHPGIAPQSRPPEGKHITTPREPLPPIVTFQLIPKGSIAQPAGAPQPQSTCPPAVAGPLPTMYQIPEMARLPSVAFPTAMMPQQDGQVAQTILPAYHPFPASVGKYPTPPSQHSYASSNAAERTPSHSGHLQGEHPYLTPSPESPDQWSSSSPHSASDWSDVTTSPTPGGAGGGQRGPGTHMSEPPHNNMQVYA
# Sequence of Pro-neuregulin-1, membrane-bound isoform (Homo sapiens) (Q02297 whole entry, looked up, the tested form may be a part, canonical isoform): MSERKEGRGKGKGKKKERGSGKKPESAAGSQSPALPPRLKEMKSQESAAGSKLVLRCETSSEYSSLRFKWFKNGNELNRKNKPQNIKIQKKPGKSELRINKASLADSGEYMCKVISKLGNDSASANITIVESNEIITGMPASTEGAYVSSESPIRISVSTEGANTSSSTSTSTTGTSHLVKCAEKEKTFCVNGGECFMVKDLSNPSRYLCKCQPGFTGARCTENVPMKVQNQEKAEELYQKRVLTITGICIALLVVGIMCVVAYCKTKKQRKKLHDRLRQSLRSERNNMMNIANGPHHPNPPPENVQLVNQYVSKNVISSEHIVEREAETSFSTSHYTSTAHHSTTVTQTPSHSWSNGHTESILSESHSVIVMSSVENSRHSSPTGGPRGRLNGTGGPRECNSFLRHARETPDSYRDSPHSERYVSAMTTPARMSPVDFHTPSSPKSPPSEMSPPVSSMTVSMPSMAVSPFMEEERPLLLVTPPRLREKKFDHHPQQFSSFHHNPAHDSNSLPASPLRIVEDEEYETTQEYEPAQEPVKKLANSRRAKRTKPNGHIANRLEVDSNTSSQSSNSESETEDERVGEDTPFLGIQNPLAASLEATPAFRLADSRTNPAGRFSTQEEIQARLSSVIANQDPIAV
SMILES,composite z-score [1],composite z-score [2],composite z-score [3],composite z-score [4],composite z-score [5],composite z-score [6],composite z-score [7],z-score [8],composite z-score [9],composite z-score [10]
CN(C)C(=O)[C@]1(CCS(=O)(=O)c2ccccc2)N=C(c2ccc(OCCCO)cc2)O[C@@H]1c1ccccc1,0.227,0.398,0.0759,0.88,1.58,1.76,1.35,-1.74 (inactive),0.968,-0.236
C=C(COC)/C(=C/C[C@@H](OC(=O)c1ccncc1)c1ccccc1OCCO)c1cc(C(=O)OC)ccc1OC,0.232,-0.72,-0.0718,0.263,-0.381,-0.33,0.851,-1.87 (inactive),-0.3,-0.0645
O=C(O)[C@H]1C[C@H]2C(=O)N[C@@H](Cc3ccccc3)C(=O)N2[C@H]1c1cccc(OCCO)c1,0.07,0.96,-0.0246,0.495,-0.116,0.154,1.44,5.68 (inactive),0.309,0.188
CCOC(=O)C[C@H]1[C@H](OC(=O)c2ccc(-c3ccccc3)cc2)[C@@H](NC(=O)Cc2ccc(OC)cc2)c2cc(OCCCO)ccc2N1C(=O)Cc1ccc(OC)cc1,-0.278,-0.236,-0.101,0.102,0.216,0.243,-0.29,-0.362 (inactive),0.3,-0.154
CC(C)C(=C=CC[C@@H](O)c1cccc(OCCO)c1)C[C@@H](O)c1ccccn1,-0.437,-0.0934,-0.147,0.815,-0.553,-0.253,0.125,1.35 (inactive),-0.0246,-0.137
CCCCC=C[C@@H](NC(=O)c1ccccc1)c1ccccc1,0.277,0.241,0.0011,0.356,1.21,0.868,1.02,1.03 (inactive),0.866,-0.206
COc1cc(C(O)C2C=CC3C(=O)N(Cc4ccccc4)C(=O)C3N2n2cnnc2)cc(OC)c1OC (stereo not given),-0.246,0.606,0.133,0.537,1.49,0.332,1.14,-1.7 (inactive),0.39,-0.0867
CC(C)C[C@@H]1NC(=O)CNC(=O)[C@@]23C(=O)N[C@@H](Cc4ccccc4)C2[C@H](C)[C@@]2(C)O[C@H]2C3/C=C/C/C=C\CNC1=O (stereo not given in full),-0.454,0.109,-0.087,0.68,0.429,0.345,0.919,1.4 (inactive),0.0427,-0.171
C=C(/C(=C/C[C@H](OC(=O)c1ccncc1)c1cccc(OCCO)c1)c1cnc2ccccc2c1)C(C)C,0.0581,0.857,-0.0448,1.34,1.41,1.07,0.884,-2.64 (inactive),0.157,0.0695
COc1ccc([Si](C)(C)[C@@H]2[C@@H](CCn3cc([C@H](O)c4ccccc4)nn3)O[C@]3(C(=O)N(Cc4cccc(N5C(=O)c6cccc7cccc5c67)c4)c4ccccc43)[C@H]2C)cc1,0.022,-0.362,-0.146,-0.472,-0.643,0.173,0.741,-0.814 (inactive),-0.0472,-0.309
COCCOC(=O)N1C(=O)[C@@]2(c3cc(C#CCC(C(=O)OC)C(=O)OC)ccc31)[C@H](C(=O)NC[C@H](O)c1ccccc1)[C@H]1C(=O)O[C@H](c3ccccc3)[C@H](c3ccccc3)N1[C@@H]2c1ccc(OCCO)cc1,-0.341,0.0051,-0.113,0.245,0.917,0.161,1.23,0.856 (inactive),0.5,-0.0994
C=C(C)C1CCC(C(O)C2C=CC3C(=O)N(C)C(=O)C3N2Nc2cc(OC)c(OC)c(OC)c2)CC1 (stereo not given),0.735,0.287,0.115,0.334,1.57,1.97,1.29,1.12 (inactive),1.07,-0.0296
COC(=O)C(CC#Cc1ccc2c(c1)[C@]1(C(=O)N2)[C@H](c2ccc(OCCO)cc2)N2[C@H](c3ccccc3)[C@H](c3ccccc3)OC(=O)[C@H]2[C@@H]1C(=O)N1CCN(c2ncccn2)CC1)C(=O)OC,-0.505,1.01,0.0275,1.12,1.51,0.746,1.27,1.45 (inactive),0.643,0.386
COCC1C2CC[C@H]3C(OCc4ccc(OC)cc4)OC[C@]4(C)[C@H]3C2=C(CN4C(=O)OC(C)(C)C)[C@H](C)C1COC (stereo not given in full),-0.163,0.0867,0.142,1.09,1.72,1.73,1.18,-0.31 (inactive),0.993,-0.164
COCCOC(=O)N1C(=O)[C@@]2(c3cc(C#CCC(C(=O)OC)C(=O)OC)ccc31)[C@H](c1ccc(OCCO)cc1)N1[C@H](c3ccccc3)[C@H](c3ccccc3)OC(=O)[C@H]1[C@@H]2C(=O)Nc1nc2ccccc2s1,-0.0598,0.215,-0.17,0.383,1.22,-0.0762,1.23,4.65 (inactive),0.524,-0.148
C=C(/C(=C/C[C@@H](OC(=O)c1ccncc1)c1cccc(OCCO)c1)c1cnc2ccccc2c1)C(C)C,0.21,0.375,-0.123,1.15,1.22,0.788,1.17,2.61 (inactive),0.573,-0.116
CN1C(=O)C2C=CC(C(O)c3cc(C(F)(F)F)cc(C(F)(F)F)c3)N(NC(=O)OC(C)(C)C)C2C1=O (stereo not given),0.153,0.324,-0.0169,0.577,1.67,2.01,1.03,1.07 (inactive),1.52,-0.0296
CN1C(=O)C2C=CC(C(O)c3cc(C(F)(F)F)cc(C(F)(F)F)c3)N(Nc3ccccc3)C2C1=O (stereo not given),-0.481,-0.229,-0.0656,0.05,0.245,0.862,1.25,0.715 (inactive),-0.106,-0.0994
CCCC=C(CCC)[C@@H](NC(=O)CCc1ccccc1)c1ccc(C(F)(F)F)cc1,0.304,0.0979,0.0836,0.0199,1.53,1.51,0.969,-0.129 (inactive),0.821,0.107
C=CCNC(=O)[C@@H]1[C@H]2C(=O)O[C@H](c3ccccc3)[C@H](c3ccccc3)N2[C@H](c2ccc(O)cc2)[C@@]12C(=O)N(C(=O)OCCOC)c1ccc(C#CCCO)cc12,-0.0125,0.376,-0.0222,0.82,0.258,1.05,1.35,0.354 (inactive),0.256,0.0274
COC(=O)[C@@]1(Cc2ccccc2CN=[N+]=[N-])N=C(c2ccc(OCCCO)cc2)O[C@H]1c1ccccc1CN=[N+]=[N-],0.629,-0.43,-0.0457,0.0746,-0.733,0.846,1.22,-1.23 (inactive),-0.574,-0.226
CCCCCCCCCCC(O)C1C=CC2C(=O)N(C)C(=O)C2N1Nc1cc(OC)c(OC)c(OC)c1 (stereo not given),0.736,-0.157,-0.194,-0.873,-0.717,0.55,-0.199,0.507 (inactive),0.0296,-0.21
C[C@]1(C(=O)NCC(F)(F)F)c2ccccc2C(=O)N(Cc2ccccc2)[C@H]1c1ccc(CO)cc1,0.472,-1.34,-0.167,-0.358,-1.52,0.794,0.711,-1.48 (inactive),-0.0961,-0.0003
[N-]=[N+]=NCc1ccccc1C[C@@]1(C(=O)N2CCCCC2)N=C(c2ccc(OCCCO)cc2)O[C@@H]1c1ccccc1CN=[N+]=[N-],0.319,1.42,0.0234,0.144,1.14,0.698,0.901,-3.69 (inactive),0.828,-0.177
CCOC(=O)C1=C[C@@H](C(C)(C)C)N(S(=O)(=O)c2ccc(C)cc2)[C@H]1c1ccc(C)cc1,-0.173,0.577,0.135,1.13,1.68,0.877,0.894,-2.53 (inactive),1.8,0.245
Cc1nc2cc(Br)ccc2c(=O)n1Cc1cccc(O)c1,-0.473,0.116,0.0275,0.659,0.418,-0.134,1.06,0.156 (inactive),0.314,0.409
CC(C)[C@H]1NC(=O)[C@@]23C(=O)N[C@@H](Cc4ccccc4)C2[C@H](C)[C@@]2(C)O[C@H]2C3/C=C/CCC/C=C/CNC(=O)[C@H](Cc2ccccc2)NC1=O (stereo not given in full),-0.245,0.719,-0.147,-0.0587,0.046,1.57,1.22,0.966 (inactive),-0.419,-0.319
COCCOC(=O)N1C(=O)[C@@]2(c3cc(C#CCCO)ccc31)[C@H](C(=O)N1CCCCCCC1)[C@H]1C(=O)O[C@H](c3ccccc3)[C@H](c3ccccc3)N1[C@@H]2c1ccccc1OCCO,3.32,0.659,0.688,0.473,1.43,1.85,1.18,0.253 (inactive),3.07,0.891
O=C1OCCC=C[C@H]2OC34C=CCN(c5ccc(Cl)cc5)C(=O)[C@H]3N(CCCCCCO)C(=O)[C@@H]4C12 (stereo not given in full),0.43,-0.0789,-0.116,-0.683,-0.879,-0.221,1.24,0.45 (inactive),-0.257,-0.226
